Here are results for seven molecules from PubChem BioAssay (EPA / NIEHS).

Calls of active or inactive are those of the source. Rule for the calls: active = hit-call score of the fitted dose curve at least 0.9, where 1 is the maximum; inactive = score below 0.9.

Assay [1] is described as follows: ATG_GLI_CIS: Attagene CIS-FACTORIAL HepG2 Assay for human Zinc Finger Protein GLI1 (AID 2282945). Particulars: HepG2, Attagene cis-factorial reporter mRNA, GLI element; actives raise or lower the signal. Summed up: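 Transiently transfected HepG2 cells report endogenous transcription factor activity via cis-element-driven reporter units. After 24 h compound exposure, reporter mRNA was measured by RT-PCR with capillary electrophoresis; bidirectional fitting against DMSO baseline.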

A short description of assay [2]: ATG_GRE_CIS: Attagene CIS-FACTORIAL HepG2 Assay for human Glucocorticoid Response Elements (GRE) (AID 2282947). As to conditions: HepG2 GRE cis-reporter, Attagene multiplex mRNA; actives raise or lower the signal. Summed up:
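Read-out: fluorescent reporter-transcript fragments separated by capillary electrophoresis after RT-PCR. Transiently transfected HepG2 cells carrying cis-element-driven reporter units were dosed for 24 h; gain or loss of signal fitted against DMSO control.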

A short description of assay [3]: ATG_ISRE_CIS: Attagene CIS-FACTORIAL HepG2 Assay for human Interferon Regulatory Factor 1 (IRF1) binding to an Interferon-Stimulated Response Element (ISRE) (AID 2282948). Particulars: HepG2 ISRE cis-reporter (Attagene), mRNA transcription readout; actives raise or lower the signal. Summed up: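 Endogenous transcription factor activity read as reporter transcript abundance via RT-PCR and capillary electrophoresis. HepG2 cells transiently transfected, 24 h chemical exposure. Gain or loss fitted against DMSO baseline.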

Assay [4] can be described thus: ATG_M_32_CIS: Attagene CIS-FACTORIAL HepG2 Assay for M32 Transcription Factor (Internal Marker) (AID 2282949).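 Note: background control marker of the multiplexed CIS panel rather than a real target.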 As to conditions: HepG2 Attagene cis-factorial M32 reporter, mRNA; actives raise or lower the signal. Summed up:
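Transient MRTU transfection of HepG2; 24 h compound treatment; TriZol RNA, oligo(dT) RT, reporter PCR, 6-FAM primer extension, HpaI cut, CE. Gain/loss of signal vs DMSO.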

Assay [5] is described as follows: ATG_M_06_CIS: Attagene CIS-FACTORIAL HepG2 Assay for M06 Transcription Factor (Internal Marker) (AID 2282950). Particulars: HepG2 Attagene CIS-FACTORIAL M06 internal marker reporter; actives raise or lower the signal. Summed up:
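Internal background marker within multiplexed cis-reporter HepG2 system. Cells transiently transfected, dosed 24 h; reporter mRNA measured by RT-PCR, HpaI digestion and capillary electrophoresis. Bidirectional fit relative to DMSO.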

Assay [6] addresses Hypoxia-inducible factor 1-alpha (Homo sapiens) (UniProt Q16665). The assay is described as follows: ATG_HIF1a_CIS: Attagene CIS-FACTORIAL HepG2 Assay for human Hypoxia Inducible Factor 1 (HIF1A) (AID 2282951). Particulars: HepG2 Attagene cis-factorial HIF1a reporter transcription; actives raise or lower the signal. Summed up: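 After 24 h chemical exposure of reporter-transfected HepG2 cells, reporter cDNA was PCR-amplified, labelled by 6-FAM primer extension (2 min 95 C, 20 s 68 C, 10 min 72 C), HpaI-cut (2 h, 37 C) and analysed by CE.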

In assay [7] the target is Heat shock factor protein 1 (Homo sapiens) (UniProt Q00613). The assay is described as follows: ATG_HSE_CIS: Attagene CIS-FACTORIAL HepG2 Assay for human Heat Shock Transcription Factor 1 (HSE) (AID 2282953). As to conditions: HepG2 HSE cis-reporter, Attagene RNA transcription; actives raise or lower the signal. Put shortly:
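HepG2 cells transfected with cis-promoter reporter units sensing endogenous transcription factor activity; reporter mRNA quantified 24 h post-dose by RT-PCR and capillary electrophoresis of 6-FAM-labelled products. Bidirectional fitting against DMSO.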

The nature of assay [8]: ATG_MRE_CIS: Attagene CIS-FACTORIAL HepG2 Assay for human Metal Responsive Element (MRE) (AID 2282954). Particulars: HepG2 MRE cis-reporter transcription, Attagene multiplex; actives raise or lower the signal. Put shortly: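 RT-PCR/capillary electrophoresis readout of reporter mRNA, 24 h post-dosing, in HepG2 cells transfected with multiplexed cis-regulated reporter constructs. Gain or loss of signal fitted bidirectionally against DMSO baseline.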

Assay [9] in a line: ATG_PBREM_CIS: Attagene CIS-FACTORIAL HepG2 Assay for human Phenobarbital-responsive Enhancer Module (PBREM) (AID 2282955). As to conditions: HepG2 PBREM cis-reporter, Attagene multiplexed transcription; actives raise or lower the signal. Put shortly:
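Measures endogenous factor action on a phenobarbital-responsive enhancer module. HepG2 transiently carrying cis reporters, 24 h treatment, mRNA read-out by RT-PCR plus capillary electrophoresis.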

Assay [10] concerns the target Paired box protein Pax-6 (Homo sapiens) (UniProt P26367). Put plainly: ATG_Pax6_CIS: Attagene CIS-FACTORIAL HepG2 Assay for human Paired Box 6 (PAX6) (AID 2282956). Particulars: HepG2 CIS-FACTORIAL PAX6 reporter transcription, RNA readout; actives raise or lower the signal. Summed up:
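Read-out is reporter transcript level, measured by RT-PCR with fluorescent primer extension and capillary electrophoresis after 24 h dosing of transfected HepG2 cells. Activity in either direction fitted relative to DMSO control.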

Assay [11] can be described thus: ATG_PXRE_CIS: Attagene CIS-FACTORIAL HepG2 Assay for human Pregnane X Receptor Element (PXRE) (AID 2282957). Particulars: HepG2 Attagene CIS-FACTORIAL PXRE reporter, mRNA; actives raise or lower the signal. Put shortly:
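Read-out: fluorescence of reporter-specific RT-PCR products resolved by capillary electrophoresis, fitted bidirectionally relative to DMSO. Human HepG2 liver cells carried transfected cis-promoter reporter units and were exposed to chemicals for 24 h.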

The nature of assay [12]: ATG_PPRE_CIS: Attagene CIS-FACTORIAL HepG2 Assay for human Peroxisome Proliferator-activated Response Element (PPRE) (AID 2282958). Particulars: HepG2 PPRE cis-element reporter, Attagene transcription factor profiling; actives raise or lower the signal. Put shortly:
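PPRE activity in HepG2: transient cis-reporter transfection, 24 h compound incubation, reporter mRNA by RT-PCR and CE fluorescence; gain/loss fitted against DMSO.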

Assay [13] is described as follows: ATG_Sox_CIS: Attagene CIS-FACTORIAL HepG2 Assay for human SRY-box transcription factor (SOX) (AID 2282960). Particulars: HepG2 Attagene cis-factorial SOX reporter, mRNA; actives raise or lower the signal. Summed up: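 HepG2, cis reporter units, 24 h exposure. Reporter mRNA: RT-PCR → FAM labelling → HpaI → CE fluorescence. Bidirectional fit vs DMSO.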
In assay [14] the target is Transcription factor Sp1 (Homo sapiens) (UniProt P08047). Put plainly: ATG_Sp1_CIS: Attagene CIS-FACTORIAL HepG2 Assay for human Specificity Protein 1 (Sp1) (AID 2282961). As to conditions: HepG2 Sp1 cis-reporter transcription, actives raise or lower the signal. Summed up: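 Liver-derived HepG2 cells, cis-element reporter library, 24 h treatment; RNA isolated, cDNA amplified with reporter-specific primers, FAM-labeled fragments sized on capillary analyzer. DMSO baseline, bidirectional curve fit.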

Assay [15] in a line: ATG_SREBP_CIS: Attagene CIS-FACTORIAL HepG2 Assay for human Sterol Regulatory Element Binding (SREBP) (AID 2282962). As to conditions: HepG2 Attagene cis-factorial SREBP reporter, mRNA; actives raise or lower the signal. Summed up: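 Endogenous SREBP activity read as cis-element-driven reporter transcript in transiently transfected HepG2, 24 h post-dosing; quantified via RT-PCR plus capillary electrophoresis of fluorescent fragments. Gain or loss of signal fitted relative to DMSO baseline.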

Assay [16] concerns the target Signal transducer and activator of transcription 3 (Homo sapiens) (UniProt P40763). The assay is described as follows: ATG_STAT3_CIS: Attagene CIS-FACTORIAL HepG2 Assay for human Signal Transducer and Activator of Transcription 3 (STAT3) (AID 2282963). As to conditions: HepG2, Attagene cis-factorial STAT3 reporter transcription; actives raise or lower the signal. Summed up: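 Readout: fluorescent reporter mRNA fragments resolved by capillary electrophoresis. Setup: HepG2 transfected with MRTUs reporting endogenous transcription-factor activity, dosed 24 h. Gain or loss of signal fitted bidirectionally against DMSO control.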

Assay [17] in a line: ATG_TA_CIS: Attagene CIS-FACTORIAL HepG2 Assay for human TA Basal Promoter (AID 2282964). As to conditions: HepG2 Attagene CIS-factorial TA basal promoter reporter; actives raise or lower the signal. Summed up: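 HepG2 cells transiently transfected with multiple reporter units under cis promoter elements, reporting endogenous transcription factor activity; this endpoint tracks the TA basal promoter as background control. Reporter mRNA after 24 h dosing measured by RT-PCR/capillary electrophoresis; bidirectional fits versus DMSO.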

A short description of assay [18]: ATG_RORE_CIS: Attagene CIS-FACTORIAL HepG2 Assay for human RAR-related Orphan Receptor Element (RORE) (AID 2282959). As to conditions: HepG2 Attagene cis-factorial RORE reporter, mRNA; actives raise or lower the signal. Summed up: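 A 24-hour exposure of transfected HepG2 hepatoma cells precedes RNA isolation and reporter RT-PCR. Labeled products are digested with HpaI and resolved by capillary electrophoresis, with gain or loss of signal scored relative to DMSO.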

Chain of Paired box protein Pax-6 (Homo sapiens) (P26367 whole entry, looked up): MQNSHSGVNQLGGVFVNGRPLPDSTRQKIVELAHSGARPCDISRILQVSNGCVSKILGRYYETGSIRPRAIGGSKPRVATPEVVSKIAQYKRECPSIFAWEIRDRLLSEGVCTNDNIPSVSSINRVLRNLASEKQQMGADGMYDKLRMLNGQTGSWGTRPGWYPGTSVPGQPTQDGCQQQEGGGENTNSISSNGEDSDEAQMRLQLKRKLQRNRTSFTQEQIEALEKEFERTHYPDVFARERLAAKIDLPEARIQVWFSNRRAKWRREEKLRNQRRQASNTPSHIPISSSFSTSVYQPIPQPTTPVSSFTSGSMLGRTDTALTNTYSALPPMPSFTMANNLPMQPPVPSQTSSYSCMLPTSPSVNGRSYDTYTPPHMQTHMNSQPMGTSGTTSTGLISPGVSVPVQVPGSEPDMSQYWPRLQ
Chain of Transcription factor Sp1 (Homo sapiens) (P08047 whole entry, looked up, the tested form may be a part): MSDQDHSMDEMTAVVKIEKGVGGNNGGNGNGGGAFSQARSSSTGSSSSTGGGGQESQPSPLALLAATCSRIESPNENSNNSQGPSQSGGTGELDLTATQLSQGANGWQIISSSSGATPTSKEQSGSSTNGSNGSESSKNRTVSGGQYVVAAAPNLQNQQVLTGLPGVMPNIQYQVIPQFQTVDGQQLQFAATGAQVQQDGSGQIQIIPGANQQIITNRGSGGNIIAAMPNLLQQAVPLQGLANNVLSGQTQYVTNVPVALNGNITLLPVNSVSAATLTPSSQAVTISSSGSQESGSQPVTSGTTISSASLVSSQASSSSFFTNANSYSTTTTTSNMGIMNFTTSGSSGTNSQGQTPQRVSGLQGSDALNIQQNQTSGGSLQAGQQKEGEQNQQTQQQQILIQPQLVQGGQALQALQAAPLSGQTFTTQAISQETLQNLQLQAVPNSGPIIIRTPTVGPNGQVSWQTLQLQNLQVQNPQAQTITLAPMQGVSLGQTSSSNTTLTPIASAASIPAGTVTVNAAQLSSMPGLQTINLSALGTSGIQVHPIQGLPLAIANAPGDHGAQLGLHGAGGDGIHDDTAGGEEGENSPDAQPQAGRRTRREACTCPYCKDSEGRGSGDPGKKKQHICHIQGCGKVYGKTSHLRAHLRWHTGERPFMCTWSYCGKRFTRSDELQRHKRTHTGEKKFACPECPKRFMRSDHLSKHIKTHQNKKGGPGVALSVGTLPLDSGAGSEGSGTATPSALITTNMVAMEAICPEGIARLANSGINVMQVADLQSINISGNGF
Chain of Hypoxia-inducible factor 1-alpha (Homo sapiens) (Q16665 whole entry, looked up): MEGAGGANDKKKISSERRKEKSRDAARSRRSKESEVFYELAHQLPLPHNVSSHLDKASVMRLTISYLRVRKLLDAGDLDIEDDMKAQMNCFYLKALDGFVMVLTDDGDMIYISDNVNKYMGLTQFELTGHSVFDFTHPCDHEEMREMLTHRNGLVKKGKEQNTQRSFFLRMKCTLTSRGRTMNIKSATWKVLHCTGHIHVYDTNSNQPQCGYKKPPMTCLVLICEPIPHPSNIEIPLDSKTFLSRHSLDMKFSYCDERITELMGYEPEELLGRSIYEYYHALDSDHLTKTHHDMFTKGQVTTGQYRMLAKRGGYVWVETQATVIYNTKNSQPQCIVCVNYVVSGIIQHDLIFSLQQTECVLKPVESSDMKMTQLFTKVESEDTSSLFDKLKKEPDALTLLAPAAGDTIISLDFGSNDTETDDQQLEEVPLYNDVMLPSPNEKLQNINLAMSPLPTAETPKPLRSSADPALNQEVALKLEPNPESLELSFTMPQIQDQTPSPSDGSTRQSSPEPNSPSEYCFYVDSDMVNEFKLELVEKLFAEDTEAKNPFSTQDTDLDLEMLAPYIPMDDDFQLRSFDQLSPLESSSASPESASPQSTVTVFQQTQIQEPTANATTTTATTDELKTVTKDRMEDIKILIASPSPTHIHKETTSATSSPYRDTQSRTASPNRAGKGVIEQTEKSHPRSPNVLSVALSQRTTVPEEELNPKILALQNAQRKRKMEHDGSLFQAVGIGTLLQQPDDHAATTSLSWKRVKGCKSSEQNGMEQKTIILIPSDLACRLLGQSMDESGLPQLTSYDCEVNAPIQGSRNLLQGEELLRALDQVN
Chain of Signal transducer and activator of transcription 3 (Homo sapiens) (P40763 whole entry, looked up, the tested form may be a part): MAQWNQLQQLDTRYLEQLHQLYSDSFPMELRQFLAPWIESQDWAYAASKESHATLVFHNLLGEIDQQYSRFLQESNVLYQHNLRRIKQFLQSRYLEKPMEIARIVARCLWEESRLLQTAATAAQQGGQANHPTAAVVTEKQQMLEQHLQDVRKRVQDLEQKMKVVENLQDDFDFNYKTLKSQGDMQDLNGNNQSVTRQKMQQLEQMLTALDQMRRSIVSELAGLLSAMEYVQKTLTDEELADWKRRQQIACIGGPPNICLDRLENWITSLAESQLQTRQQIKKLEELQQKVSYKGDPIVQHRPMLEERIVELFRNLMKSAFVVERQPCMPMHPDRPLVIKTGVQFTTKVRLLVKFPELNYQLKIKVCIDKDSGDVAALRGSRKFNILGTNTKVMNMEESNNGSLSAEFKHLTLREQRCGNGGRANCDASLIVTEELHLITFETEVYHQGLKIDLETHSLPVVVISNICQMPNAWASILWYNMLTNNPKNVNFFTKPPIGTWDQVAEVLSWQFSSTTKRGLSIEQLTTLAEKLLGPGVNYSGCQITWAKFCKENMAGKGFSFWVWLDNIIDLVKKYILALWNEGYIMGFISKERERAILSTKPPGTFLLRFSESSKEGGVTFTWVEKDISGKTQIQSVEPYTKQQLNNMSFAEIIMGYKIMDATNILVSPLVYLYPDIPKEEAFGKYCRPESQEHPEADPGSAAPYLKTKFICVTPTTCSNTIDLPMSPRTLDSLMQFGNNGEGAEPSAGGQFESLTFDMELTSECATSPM
Chain of Heat shock factor protein 1 (Homo sapiens) (Q00613 whole entry, looked up): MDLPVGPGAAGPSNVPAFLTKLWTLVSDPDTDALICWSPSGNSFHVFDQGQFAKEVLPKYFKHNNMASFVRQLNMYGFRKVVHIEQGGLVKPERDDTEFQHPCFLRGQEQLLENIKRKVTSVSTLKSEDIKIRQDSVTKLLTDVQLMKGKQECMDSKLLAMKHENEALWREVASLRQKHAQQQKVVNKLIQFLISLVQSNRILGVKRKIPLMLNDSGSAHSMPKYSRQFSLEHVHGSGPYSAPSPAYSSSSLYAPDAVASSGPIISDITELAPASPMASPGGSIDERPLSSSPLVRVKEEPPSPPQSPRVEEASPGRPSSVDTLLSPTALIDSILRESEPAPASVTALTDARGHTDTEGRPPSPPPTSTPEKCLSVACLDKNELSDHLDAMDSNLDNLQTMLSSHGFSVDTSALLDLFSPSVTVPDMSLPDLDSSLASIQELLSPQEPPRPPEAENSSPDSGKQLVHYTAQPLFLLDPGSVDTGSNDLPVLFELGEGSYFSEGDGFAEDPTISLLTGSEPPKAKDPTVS

Turning to `CCCCCCCCCCCCCO`, the result in assay [1], in assay [2], in [3], in [5], in assay [7] and in [8] was inactive. Moreover, the result in assay [9], in assay [11], in assay [12], in assay [13], in assay [14] and in [15] was inactive. Besides, the result in [16] and in assay [17] was inactive. The concentration at half-maximal activity (AC50) in [4] was 34.3 µM (active); in assay [6] it was 8.99 µM (active); in [10] it was 34.3 µM (active).

`O=C(OCCCCCOC(=O)c1ccccc1)c1ccccc1`: the outcome in assay [1], in assay [2], in assay [3], in [4], in assay [5] and in assay [7] was inactive. For the same molecule, the molecule was classed as inactive in assay [8], in [9], in assay [10], in assay [11], in [12] and in assay [18]. For the same molecule, the call in [13], in assay [14], in assay [15], in assay [16] and in assay [17] was inactive. Further, the half-maximal activity concentration (AC50) in assay [6] was 26.3 µM (active).

In the case of `CC(C)(C)c1cc(O)c(C(C)(C)C)cc1O`, the AC50 is 114 µM (active) in [1]; 114 µM (active) in assay [3]; 40.6 µM (active) in assay [4]; 64.3 µM (active) in assay [7]; 39.2 µM (active) in assay [8]; 61.6 µM (active) in assay [9]. Also, the concentration at half-maximal activity (AC50) is 34.3 µM (active) in [10]; 30.9 µM (active) in assay [12]; 22.6 µM (active) in assay [18]; 114 µM (active) in assay [13]; 65.5 µM (active) in assay [14]; 7.79 µM (active) in [15]. For the same molecule, in assay [17], the AC50 is 42.2 µM (active). The result in assay [2], in assay [5], in assay [6], in assay [11] and in assay [16] was inactive.

On to `Cc1cccc(Nc2cc(Cl)nc(SCC(=O)O)n2)c1C`, for which the molecule was classed as inactive in assay [1], in assay [2], in assay [3], in assay [4], in [5] and in [7]. Moreover, the molecule was called inactive in [8], in [9], in assay [10], in assay [18], in [13] and in assay [14]. In addition, the molecule was classed as inactive in [15], in [16] and in assay [17].

In the case of `CC(=O)OC/C=C(\C)CCC=C(C)C`, the call in assay [1], in assay [2], in [3], in [4], in assay [5] and in assay [6] was inactive. The result in assay [7], in assay [8], in assay [9], in [10], in [12] and in [18] was inactive. Moreover, the outcome in [13], in [14], in assay [15], in assay [16] and in assay [17] was inactive.

For the molecule `CNCc1cc(F)ccc1Oc1ccc(Cl)c(Cl)c1`, the molecule was classed as inactive in [1], in assay [2], in assay [3], in [4], in assay [5] and in assay [6]. Further, the result in [7], in [8], in assay [10], in assay [12], in assay [18] and in [13] was inactive. The call in assay [14], in assay [15], in [16] and in [17] was inactive. In addition, the concentration at half-maximal activity (AC50) in assay [11] was 7.83 µM (active).

Turning to `CCCCCCOCCO`, the result in assay [1], in assay [2], in assay [3], in assay [4], in [5] and in [6] was inactive. Moreover, the molecule was classed as inactive in [7], in assay [8], in assay [9], in assay [10], in assay [12] and in [13]. Further, the result in assay [14], in assay [15], in assay [16] and in assay [17] was inactive.

For orientation: AC50 means the concentration at which the activity in the assay is half-maximal.
